A selection: hits, their analogues and other compounds. The true share with any hit is near 4.1%.
beta cell repl – induces beta-cell replication in MIN6 cells | MIN6 cells proliferation, ATPlite luminescence, 48 h; cells starved in 0.2% serum; 100% = growth in 10% serum | proliferation, % at 10 µM | hit rate 0.29% among 330,000 | AID 2380;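 active means compounds whose signal lies at least 3.5 SD above the mean of all wells on their plate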;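 further: 0% = DMSO-treated cells in low-serum medium and 100% = 10% serum control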
FAS-TE inh – blocks the thioesterase domain of human fatty acid synthase; inhibition, % at 15 µM; hit rate 0.67% among 360,000; recombinant FAS-TE, OMFH fluorogenic substrate, fluorescence endpoint; P49327;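 active means compounds whose normalised, plate-corrected inhibition of enzyme fluorescence in the single-dose primary screen is 50% or more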;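 further: 0% = DMSO with enzyme and 100% = substrate without enzyme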
GRIN3A LBD mod – NR3A (human) ligand-binding domain modulation; NR3A LBD differential scanning fluorimetry, Tm shift; 0% = protein alone, 100% = glycine-bound protein; Tm shift relative to glycine control, % at 25 µM; hit rate 2.5% among 340,000; AID 1259313;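 active means melting temperature shift of at least 10% of the positive control shift, at one fixed dose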
p-CIP stab down – p/CIP protein destabilization. Q05BA5. F442A p/CIP-EGFP cells, EGFP fluorescence, 16 h. hit rate 0.01% among 290,000. decrease of EGFP signal, % at 10 µM;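 active means EGFP signal decrease of at least 30% at 10 µM or well 3 SD below plate mean, unless failing retest; inactive means the rest, including hits failing retest or dose response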
MPTP block – inhibitors of mitochondrial permeability transition pore. inhibition, % at 10 µM. hit rate 1.4% among 360,000. AID 602449. isolated mouse mitochondria, Ca2+ swelling absorbance, 30 min;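 active means inhibition of 50% or more, scaled per plate between neutral and stimulator controls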;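 further: 0% = DMSO wells given calcium and 100% = 1 mM EGTA wells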
* marks the source's active call; other numbers are inactive results; nt = no result shown; ! = a repeat was not active.

SMILES	beta cell repl	FAS-TE inh	GRIN3A LBD mod	p-CIP stab down	MPTP block
CN(C)c1nc(NCc2ccccc2)nc(SCC(=O)Nc2ccc(Cl)c(Cl)c2)n1	-6.5	30.8	32.2*	-1.6	45.2
CC(C)NC(=O)N(C)C[C@H]1Oc2ncc(Br)cc2C(=O)N([C@H](C)CO)C[C@@H]1C	nt	-4.1	nt	nt	0.1
O=C(CN(c1cccc(Br)c1)S(=O)(=O)c1ccccc1)N/N=C/c1cc([N+](=O)[O-])ccc1O	-3.9	49.7	13.5*	nt	26.4
COc1ccc(CCNC(=S)NCCc2c[nH]c3ccccc23)cc1	-3.7	3.7	30.7*	-4.7	-0.4
COc1ccccc1NC(=O)Nc1cc(C(C)(C)C)nn1C	-3.0	-0.2	-0.2	-8.7	1.3
O=C(CN1N=C(c2ccccc2)CCC1=O)NCc1ccccc1	-2.4	3.4	-0.4	-2.6	-1.0
O=C(/C=C1\SC(=O)N(CC(=O)Nc2ccc(Cl)cc2)C1=O)Nc1ccc(F)cc1	0.0	-10.3	36.0*	-0.4	1.1
FC(F)(F)c1ccccc1Cc1c(-c2cccc(Cl)c2)nc2ccc(Cl)cn12	nt	18.0	nt	nt	3.4
COC(=O)c1cc(C)sc1NC(=O)c1ccco1	-2.6	-0.9	-3.1	0.8	-0.4
CC(=O)c1c(O)cc(C(C)C)n(-c2ccccc2)c1=O	-2.1	-10.7	11.5*	7.2	1.8
CN1C(=O)N(C)c2ccc(C=O)c3cccc1c23	6.6	12.8	-0.4	-14.9	2.7
CC(=O)Nc1ccc2nc(-c3cccn3C)[nH]c2c1	2.5	-5.2	-2.2	-7.0	-0.7
O=C(Nc1nc(-c2ccccn2)cs1)Nc1ccc(F)cc1F	-3.7	0.2	14.0*	-18.5	-0.3
COc1ccc(-c2cc(C(=O)NCC3CCCCC3)[nH]n2)c(C)c1	nt	5.1	nt	nt	-0.1
CCN1C(=O)c2cccc3c(S(=O)(=O)NCC4CCCO4)ccc1c23 (stereo unspecified)	-1.8	1.2	-0.1	4.7	-0.1
CC(C)CCN1C(=O)c2cccc3c(N)ccc(c23)C1=O	-2.7	-148.0	14.1*	nt	0.7
CC1(C)CCC(=O)N2CC[C@H]3c4cc5ccccc5nc4C[C@@H]1[C@H]32	nt	-7.2	-6.0	nt	0.2
COC(=O)c1cccc2c1-c1ccccc1/C2=N/O	5.5*	-68.9	-8.6	-5.3	1.0
O=C(O)COc1ccccc1/C=N/NC(=O)/C(=C\c1ccc2c(c1)OCO2)NC(=O)c1ccccc1	4.1	2.0	190.5*	5.3	-1.0
Brc1ccc(CSc2nnc(-c3ccccn3)n2Cc2ccco2)cc1	-4.8	26.2	1.0	-2.2	-0.5
Cc1nn(C)c(C(=O)NC2C3CC4CC(C3)CC2C4)c1Cl (stereo unspecified)	7.7*	3.8	-1.5	-4.1	0.6
Cc1cc(C)n2c(Nc3c(C)cccc3C)c(CC(C)C)nc2n1	nt	2.3	nt	nt	1.8
COc1cc(/C=N/NC(=O)c2[nH]nc3c2CCc2ccccc2-3)ccc1O	-2.4	7.5	29.4*	-5.2	3.3
COc1ccc(NC(=O)c2ccccc2)cc1	-3.9	-13.1	9.6	nt	0.5
CCCC1CC(CSC(=N)N)OC1=O (stereo unspecified)	-2.2	-4.1	-0.3	-1.4	-5.2
SMILES	beta cell repl	FAS-TE inh	GRIN3A LBD mod	p-CIP stab down	MPTP block
CNC(=O)c1ccc(NC(=O)C2CCN(c3ncnc4sc(C)c(C)c34)CC2)cc1	-0.2	0.0	-3.3	2.1	-1.3
O=C(CN1N=C(c2ccccc2)CCC1=O)NCCN1CCc2ccccc2C1	4.6*	-8.3	0.7	2.7	-0.4
N#C/C(=C\c1cc2ccccc2nc1N1CCCCC1)C(N)=O	nt	11.0	0.3	-3.8	0.7
COc1cccc(S(=O)(=O)NCc2ccc(C(=O)Nc3ccc(Cl)cc3)cc2)c1	-0.8	-2.2	5.0	-2.5	1.0
O=C(Nc1ccc(NC(=O)c2ccccc2O)cc1)Nc1ccc(F)cc1F	-1.2	-2.4	31.2*	3.3	5.4
O=C(NC1CC1)c1ccc(NS(=O)(=O)c2ccc(F)cc2)cc1	1.0	-6.0	26.9*	nt	-1.1
CC1CCN(S(=O)(=O)c2ccc(NC(=O)C3CCCCC3C(=O)O)cc2)CC1 (stereo unspecified)	nt	0.0	11.0*	nt	-0.9
COc1ccc(-c2[nH]ncc2-c2ccc3c(c2)OCCO3)c(O)c1	1.8	-54.5	0.3	-16.4	0.8
O=S(=O)(c1ccc2nc(N3CCN(c4ccccc4F)CC3)ccc2c1)N1CCCCC1	-2.5	4.2	3.4	-1.3	0.5
O=C(NCc1ccccc1)C(c1ccccc1F)n1c(=O)c(-c2cc3ccccc3[nH]2)nc2ccccc21 (stereo unspecified)	nt	nt	nt	nt	3.5
CN(C)S(=O)(=O)n1cc(/C=C(\NC(=O)c2ccccc2)C(=O)NCCCN2CCOCC2)c2ccccc21	-4.2	17.2	0.1	2.2	-0.3
O=C(COC(=O)CCc1c[nH]c2ccccc12)NCc1ccccc1	-1.7	-4.4	11.6*	0.0	-1.5
COc1cc(/C=N/NC(=O)CNc2n[nH]c(=O)[nH]c2=O)ccc1OCc1ccccc1	-1.9	-5.1	-1.4	-6.4	2.1
Cc1c(C(=O)OCC(=O)Nc2ccc(S(N)(=O)=O)cc2)oc2c1ccc1ccccc12	-0.4	-2.1	17.5*	-4.9	0.2
CCOc1cc(/C=N/NC(=O)c2cc(C3CC3)[nH]n2)ccc1O	-0.1	-8.1	25.5*	4.3	-1.3
CC(C)C(=O)Nc1cccc(NC(=O)c2cccc([N+](=O)[O-])c2)c1	-2.7	-1.7	0.8	9.3	0.5
CC(C)NC(=O)C1(C)CN(S(C)(=O)=O)CC(=O)N1CCc1ccccc1 (stereo unspecified)	nt	nt	nt	nt	0.7
COc1ccc(CN2CCC(n3nccc3NC(=O)C3CC3)CC2)cc1O	3.7	-9.1	14.1*	7.0	1.6
O=C(Cc1ccc(Cl)cc1)Nc1ccc(S(=O)(=O)N2CCOCC2)cc1	-0.3	-2.1	-2.2	-10.6	0.3
O=C(/C=C/c1ccc([N+](=O)[O-])cc1)NCCc1ccc(F)cc1	-0.8	23.0	-1.0	5.3	5.9
Cc1cc(C)c(NS(=O)(=O)c2ccc(NC(=O)c3cccs3)cc2)c(C)c1	-0.2	2.6	25.4*	2.1	6.3
CNc1oc(/C=C/c2cccc(OC)c2)nc1C#N	-3.1	4.5	23.2*	-9.6	-0.5
O=C(Nc1ccc(O)cc1)c1ccc(NC(=O)C2CCCO2)cc1 (stereo unspecified)	-3.7	-6.3	0.9	-23.3	0.2
O=C(O)c1ccc(C[n+]2c(-c3ccccc3)csc2Nc2ccccc2)cc1	0.0	-3.4	17.8*	4.9	-5.4
O=C(O)Cc1ccc(NC(=O)c2ccc3c(c2)C(=O)N(CC2CCCO2)C3=O)cc1 (stereo unspecified)	-2.0	-7.1	11.1*	-3.8	-1.3
O=[N+]([O-])c1ccc(N/N=C2\CC3CC=CC23)cc1 (stereo unspecified)	-1.2	-3.0	-4.3	10.6	-1.0
Cc1cccc(NCCC(=O)c2ccc(Br)cc2)c1	-4.8	17.5	-2.6	-7.8	4.8
CCOc1ccc(/C=N/NC(=O)Cc2csc(Nc3cccc(C(F)(F)F)c3)n2)c(OCC)c1	-5.4	13.5	10.0*	1.8	1.9
